PfHsp90 yeast 2 = reduces growth (ATP signal) of yeast expressing P. falciparum Hsp90; S. cerevisiae expressing PfHsp90, BacTiter-Glo ATP, 48 h; yeast lacking PDR1 and PDR3 efflux regulators; actives 0.32% (n = 310,000); inhibition, % at 9.4 µM;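 active = every replicate shows inhibition above about 80%, whatever the replicate mean, limit read from the data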
tim23-1 inh = inhibits growth of tim23-1 mutant yeast; S. cerevisiae tim23-1 growth, BacTiter-Glo luminescence, 24 h; actives 1.3% (n = 330,000); AID 463212; inhibition, % at 20 µM;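 active = growth inhibition of the mutant yeast at or above 50%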;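 also: temperature-sensitive mutant grown at 25 °C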
TIM10 inh = growth inhibitors of TIM10 yeast strain. S. cerevisiae TIM10 strain growth, BacTiter-Glo luminescence, 24 h. inhibition, % at 10 µM. actives 1.4% (n = 330,000). AID 463195;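 active = inhibition of 40% or more at the single tested concentration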;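 also: wild-type TIM10 isogenic control strain grown at permissive 25 °C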
V-ATPase pHluor = alters yeast V-ATPase proton transport. S. cerevisiae, pHLuorin cytosolic pH fluorescence. actives 0.37% (n = 350,000). response, % at 10 µM; in the data active = response mostly above about 7.3%, no sharp cut-off; inactive = mostly below about 5.4%; also: actives read high
SKKanGAS inh = inhibitors of SKKanGAS S. pyogenes growth in kanamycin (SK-promoter or general growth effect). inhibition, % at 7.5 µM. BacTiter-Glo, 6 h. AID 1662. actives 1.3% (n = 300,000);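 active = mean replicate score, as percent of positive control median, at least 50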;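 also: strain carries kanamycin resistance gene driven by streptokinase promoter and grows in 40 µg/ml kanamycin; loss of luminescence reflects streptokinase promoter inhibition or plain growth inhibition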
tim10-1 inh = growth inhibitors of tim10-1 mutant yeast; S. cerevisiae tim10-1 ts strain growth, BacTiter-Glo, 24 h; inhibition, % at 20 µM; actives 2.2% (n = 330,000); AID 463190;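 active = inhibition of at least 40%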;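 also: mutant grown at 25 °C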
A number is an active result; n = inactive; x = no result given; + = active, no number. This is a sample that favours compounds with a hit; in the whole collection about 4.6% have one here.

SMILES	PfHsp90 yeast 2	tim23-1 inh	TIM10 inh	V-ATPase pHluor	SKKanGAS inh	tim10-1 inh
COc1ccc(-c2c/c(=N\c3nc(-c4ccccc4)c(C)s3)c3ccccc3o2)cc1O	n	n	n	n	59	n
CN(Cc1ccccc1)S(=O)(=O)c1ccc(C(=O)Nc2nnc(C3CC3)o2)cc1	n	n	n	n	79.1	n
COc1ccc(C(=O)Nc2cccc(/C=C(\CCC(=O)O)c3nc4ccccc4s3)c2)cc1	n	n	n	n	52	n
O=C1C=C(Nc2ccccc2O)c2ccccc2C1=O	n	n	n	n	52	n
COc1ccc(C2=CC3=C(Br)C(=O)C(C)(OC(=O)c4ccco4)C(=O)C3=CO2)cc1 (stereo not drawn)	+	n	n	n	n	n
COc1ccc2c(c1)CCc1c-2nc2ccccc2c1N1CCOCC1	n	n	n	n	n	n
O=c1cc(/N=C/c2coc3c(ccc4ccccc43)c2=O)[nH]c(=S)[nH]1	n	n	n	n	87	n
CCCCN(CCCC)c1cc(C)nc(-c2ccccc2O)n1	n	n	n	n	53.9	n
CCC1Oc2ccc(C)cc2N(CC(=O)NCc2cccs2)C1=O (stereo not drawn)	n	n	n	n	n	n
CCCOc1ccc(/C=C/c2c([N+](=O)[O-])c(=O)n(C)c(=O)n2C)cc1	n	n	n	n	50	n
O=C(CC(C(=O)O)c1cccc(Cl)c1Cl)c1ccccc1 (stereo not drawn)	n	n	n	n	n	n
Cc1nc2c(C(=O)NCCC(C)C)c[nH]n2c(=O)c1Cc1ccccc1F	n	n	n	n	93	n
COc1ccc(-c2csc3ncnc(N4CCN(c5ccccc5Cl)CC4)c23)cc1	n	n	n	n	55.3	n
O=C(Nc1cccc(N=Cc2cc(Br)cc(Br)c2O)c1)c1ccco1	n	x	x	n	n	x
O=C(Nc1ccccc1)Nc1cc(Cl)cc(Cl)c1	n	n	n	n	84	n
CC(C)=CCc1c(O)c(CC=C(C)C)c2c(c1O)C(=O)CC(c1ccc(O)cc1)O2 (stereo not drawn)	x	n	n	n	102	n
c1ccc(-c2csc3ncnc(N4CCc5ccccc5C4)c23)cc1	n	x	x	n	89.2	x
CC(Oc1ccccc1)C(=O)Nc1nc(-c2ccccn2)cs1 (stereo not drawn)	x	n	n	n	x	n
COc1ccc(-c2csc(NC(=O)c3ccccc3OC)c2C(=O)O)cc1OC	n	n	n	n	n	n
CCN(CC)C(=O)C1=C(C)N(Cc2ccccc2)C(=O)C(CC(=O)NC2CC2)C1 (stereo not drawn)	x	x	x	n	x	x
COc1ccc(C)cc1Nc1n[n+](-c2ccccc2)c(-c2ccc(N(C)C)cc2)s1	n	n	n	n	n	n
N#C/C(=C(/O)c1ccc2c(c1)OCO2)c1nc2cc(C(F)(F)F)ccc2s1	n	n	n	n	52	n
COc1ccc(C(=O)Nc2sc(C)c(-c3ccccc3)c2C#N)cc1OC	n	n	n	n	54.0	n
CCCCOC(=O)/C(=C/C=C/c1ccccc1)NC(=O)c1ccccc1	n	n	n	n	n	n
NNC(=O)COc1ccc(F)cc1	n	n	n	n	n	n
SMILES	PfHsp90 yeast 2	tim23-1 inh	TIM10 inh	V-ATPase pHluor	SKKanGAS inh	tim10-1 inh
COc1ccccc1OCC(=O)N/N=C1/C=C(C)CC1	n	n	n	n	n	n
CCCCN(C(=O)c1cccc(S(=O)(=O)N2CCN(C)CC2)c1)c1c(N)n(CCC)c(=O)[nH]c1=O	n	n	n	n	n	n
CCCc1ccc(C(=O)NNc2ccccc2F)cc1	n	n	n	n	n	n
CC(C)(C)c1ccc(-c2cc(N)n[nH]2)cc1	n	n	n	n	n	n
NC(=O)c1ccc(NC(=O)COC(=O)C2COc3ccccc3O2)cc1 (stereo not drawn)	n	n	n	n	x	n
CC(C)(C)c1ccc(NC(=O)COC(=O)c2ccc([N+](=O)[O-])s2)cc1	109	x	x	n	x	x
O=C(NNC1=Nc2ccccc2SC1)c1ccc(F)cc1	n	n	n	n	69	n
CC(=O)Nc1cccc(NC(=O)c2csc(C)c2)c1	n	n	n	n	n	n
CCC1NC(=O)c2cc3ccccc3cc2-n2c1nc1cc(OC)c(OC)cc1c2=O (stereo not drawn)	x	x	x	n	x	x
CCOc1ccc(N=C(/C(C(=O)C(=O)N2CCOCC2)=C(\O)c2ccccc2)c2ccccc2)cc1	n	n	n	n	n	n
CCC(=O)Nc1ccc(C(=O)Cn2ncc(Cl)c(Cl)c2=O)cc1	n	n	n	10.9	n	n
CCCn1c(=O)c(C(=O)N/N=C/c2ccc(F)cc2)c(O)c2ccccc21	n	n	n	n	103	n
CN(C)CC1CC/C(=C\c2ccc(O)cc2)C1=O (stereo not drawn)	145	x	x	n	x	x
CCOc1ccc(-c2c(C(=O)N/N=C/C3CC=CCC3)nnn2-c2nonc2N)cc1 (stereo not drawn)	n	n	n	n	n	n
O=C(/C=C/c1ccco1)Oc1cc(Br)cc(/C=N/NC(=O)c2ccccc2O)c1	n	x	x	n	88	x
O=C(N/N=C/c1ccc([N+](=O)[O-])o1)c1cn(-c2ccccc2)nc1-c1ccc(Cl)cc1	x	n	n	n	107	n
COc1ccc(NCC(=O)Nc2cccc(C(F)(F)F)c2)cc1S(=O)(=O)N1CCOCC1	n	n	n	n	x	n
COc1ccccc1NC(=O)c1cccc2c(Br)cccc12	n	n	n	n	n	n
CC(C)NC(=O)N(C)C[C@H]1Oc2ccc(NC(=O)Cc3ccccc3)cc2C(=O)N([C@H](C)CO)C[C@@H]1C	n	n	n	n	x	n
O=C(Cn1ncc(Cl)c(Cl)c1=O)Nc1ccc2c(c1)OCO2	n	n	n	n	x	n
O=C(NCc1ccccc1Cl)C1CCCN1C(=O)Nc1ccccc1 (stereo not drawn)	n	n	n	n	n	n
Cc1cc(C)c2c(c1)NC(c1cc3c(cc1Br)OCO3)C1CC=CC21 (stereo not drawn)	n	x	x	n	51	x
O=C(Nc1nnc(C2CC2)o1)c1ccc(S(=O)(=O)N2CCCc3ccccc32)cc1	n	n	n	n	91.0	n
CC(NC(=S)Nc1ccc(F)cc1)c1ccccc1 (stereo not drawn)	n	n	n	n	n	n
CC(=O)NC(=S)Nc1sc2c(c1C(N)=O)CCC(C)C2 (stereo not drawn)	n	n	n	n	n	n
C=CCc1c(NCCO)nc(C)[nH]c1=O	n	n	n	n	n	n
Cc1ccccc1OCC(=O)O/N=C(\N)c1ccncc1	n	n	n	n	n	n
Cc1ccc(NC(=O)CN2C(=O)S/C(=C\c3ccc(-c4cccc(C(=O)O)c4C)o3)C2=O)cc1	x	n	n	x	53	n

Screening data deposited in PubChem by several laboratories.
